Assay results: PubChem BioAssay (NCI)
This is part of a sample that, as a whole, favours compounds with a hit. Of some 83,000 tested, about 20% had one in any assay.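 Single-dose data. Exposure time 48 hours. Values below 10 considered active.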 Values without a mark were called inactive. Active and inactive are the calls of the source.

Assays:
Assay in all cases: NCI-60 one-dose screen, 48 h (100 = growth as untreated, 0 = no growth, -100 = all killed)
Conditions in all cases: 10 µM unless noted
DU-145 prostate = test system: DU-145 prostate
K-562 leukemia = test system: K-562 leukemia
MALME-3M melanoma = test system: MALME-3M melanoma
MDA-MB-231 breast = test system: MDA-MB-231 breast
RXF 393 renal = test system: RXF 393 renal
SF-268 CNS = test system: SF-268 CNS
SF-295 CNS = test system: SF-295 CNS
SF-539 CNS = test system: SF-539 CNS
UACC-257 melanoma = test system: UACC-257 melanoma
M14 melanoma = test system: M14 melanoma
HCT-15 colon = test system: HCT-15 colon
HT29 colon = test system: HT29 colon
SNB-75 CNS = test system: SNB-75 CNS
SNB-19 CNS = test system: SNB-19 CNS
U251 CNS = test system: U251 CNS
PC-3 prostate = test system: PC-3 prostate
SK-MEL-5 melanoma = test system: SK-MEL-5 melanoma
UACC-62 melanoma = test system: UACC-62 melanoma
LOX IMVI melanoma = test system: LOX IMVI melanoma
SK-MEL-28 melanoma = test system: SK-MEL-28 melanoma

Compound	growth (DU-145 prostate)	growth (K-562 leukemia)	growth (MALME-3M melanoma)	growth (MDA-MB-231 breast)	growth (RXF 393 renal)	growth (SF-268 CNS)	growth (SF-295 CNS)	growth (SF-539 CNS)	growth (UACC-257 melanoma)	growth (M14 melanoma)	growth (HCT-15 colon)	growth (HT29 colon)	growth (SNB-75 CNS)	growth (SNB-19 CNS)	growth (U251 CNS)	growth (PC-3 prostate)	growth (SK-MEL-5 melanoma)	growth (UACC-62 melanoma)	growth (LOX IMVI melanoma)	growth (SK-MEL-28 melanoma)
Cc1nc2ccc(Nc3nc(N4CCOCC4)nc(N4CCN(C)CC4)n3)cc2n1Cc1ccccc1	98.4%	29.3%	65.7%	68.5%	61.1%	68.8%	90.1%	76.5%	82.5%	83.4%	87.4%	53%	62.4%	112%	73.5%	90%	71.4%	107%	74.7%	64.1%
Nc1nc(N)c2c(n1)NC(c1sc(Cl)nc1Cl)CC(c1ccccc1)=N2 (stereo not given)	75.1%	17.5%	26.8%	47.8%	43.8%	53.6%	35.2%	35.4%	68.6%	26.2%	27.9%	12.6%	30.1%	61.7%	33.3%	59.5%	33.5%	45.7%	41.5%	62.3%
NS(=O)(=O)c1ccc(N2N=C(c3cccs3)CC2c2ccccc2O)cc1 (stereo not given)	-45% (active)	4.59% (active)	47.9%	-19.3% (active)	27.1%	7.15% (active)	1.4% (active)	-23.5% (active)	33.2%	0.852% (active)	4.16% (active)	-25.6% (active)	30.5%	63.3%	0.571% (active)	8.13% (active)	-29.1% (active)	24.2%	13.5%	27.3%
Cc1n(Cc2ccc3ccccc3n2)cc[n+]1Cc1ccc2ccccc2n1	94.6%	36.2%	55.9%	97.3%	86.8%	73.5%	87.7%	67.9%	42.6%	86.9%	100%	62%	65.8%	54%	58.8%	55.8%	59%	73%	81.9%	72%
CCCCCCCCCCCCCCCc1cc(O)ccc1[N+](=O)[O-]	104%	67.7%	96.4%	69.2%	95%	91.6%	94.3%	103%	87.3%	93.1%	73.7%	107%	83.1%	99.9%	70.1%	59.5%	76.1%	67.9%	98%	102%
Cc1cc(Cl)c2ccc(N(C)C)cc2n1	113%	88.7%	108%	102%	95.5%	102%	100%	106%	97.4%	100%	94.9%	102%	82.7%	95%	92.8%	101%	102%	101%	96.9%	101%
Cc1ccc(-c2nc3ccccc3c(=O)n2/N=C/c2cccc3ccccc23)cc1	96.9%	65.5%	68.6%	66.8%	91.8%	74.1%	66.8%	96.5%	86.4%	67.5%	74.3%	102%	74.3%	94.4%	77%	63.3%	75.5%	69.4%	63.4%	85.6%
O=C(N=Nc1c(Cl)c(O)c2ccccc2c1O)C(=O)Nc1cccc(C(F)(F)F)c1	-38.7% (active)	57.6%	10.7%	56.6%	81.5%	68.2%	41.1%	102%	100%	32.8%	68.9%	73.6%	31.3%	92.6%	74.6%	58.2%	72.4%	83.2%	14.7%	101%
COc1ccc(/C(=C\c2cc(OC)c(OC)c(OC)c2)C(=O)N2CCNCC2)cc1	112%	92.4%	108%	102%	99.2%	103%	104%	102%	91.3%	99%	104%	95.6%	83%	99.7%	94.6%	90.7%	93.4%	90%	87.5%	112%
COc1ccc(C2CC(c3cccc(Nc4ccnc5cc(Cl)ccc45)c3)=NN2c2ccc(Cl)cc2)cc1 (stereo not given)	79.2%	12.8%	74.6%	75.5%	105%	55.1%	30.7%	-31.5% (active)	70.7%	28.3%	42.5%	64.2%	79.7%	94.8%	65%	60.7%	53.4%	9.78% (active)	47.4%	65.8%
c1ccc2c(Cc3csc4ccccc34)csc2c1	110%	23.8%	81.9%	94.9%	83.6%	104%	69.2%	91.4%	93.5%	67.7%	76.1%	76.2%	66.9%	90.4%	81.9%	85.2%	91%	86.4%	84.3%	82.9%
O=C(Nc1ccc2[nH]c3ccccc3c2c1)c1ccccc1Cl	75%	10% (active)	35.3%	40.3%	26.5%	63%	10.7%	51.7%	83.1%	26.2%	31.7%	1.78% (active)	59.1%	82.9%	32.6%	54.1%	30.3%	56.4%	33.9%	57.8%
CCOC(=O)C(=CNc1ccccc1Cl)C(=O)OCC	107%	54.3%	140%	104%	100%	94.3%	89.9%	102%	103%	113%	88.2%	89.1%	108%	97.1%	94.5%	95.8%	77.1%	72.4%	95.8%	116%
Cc1ccc2cc3c(NC(=O)c4cccnc4)nn(C)c3nc2c1	100%	85.8%	99.1%	83.8%	89.3%	97.3%	101%	97.1%	99.3%	93.3%	91.6%	75.8%	73.8%	82.6%	85.2%	62.5%	83.1%	88.7%	92.4%	96%
N#Cc1c(N)n(C2OC(CO)C(O)C2O)c2ncnc(N)c12 (stereo not given)	-9.06% (active)	-28.6% (active)	-25.7% (active)	14.3%	-77.1% (active)	-18.8% (active)	4.21% (active)	-53.1% (active)	-37.8% (active)	-52% (active)	-4.45% (active)	2.5% (active)	-37.5% (active)	5.99% (active)	15.2%	-13.5% (active)	-33.4% (active)	-49.6% (active)	-52.4% (active)	-60.9% (active)
COc1ccc(C(=O)/C=C/c2cn(-c3ccccc3)nc2-c2cccc(Nc3ccnc4cc(Cl)ccc34)c2)cc1	86.5%	85.9%	57.4%	70.8%	95.2%	89.3%	106%	103%	90.1%	110%	101%	104%	99.5%	93.2%	94.9%	87.4%	88.4%	89.9%	104%	95.3%
